# About 83,000 compounds went through this panel and 20% of them were active in at least one assay; those are over-represented in the sample as a whole.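 Plates (96-well) were seeded with cells, treated with compound at one concentration, and incubated for 48 hours before percent growth was determined.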 Unmarked numbers belong to inactive results. Activity calls are given as the source filed them. Rule for the calls: active = growth percent below 10; inactive = the rest.
# Tested on: HL-60(TB) leukemia
# Assay: NCI-60 one-dose screen, 48 h (100 = growth as untreated, 0 = no growth, -100 = all killed)
# Settings: 10 µM unless noted
row,SMILES,growth
1,COC(=O)CCC1=C(CC(=O)OC)C(C)=N/C1=C\c1[nH]c(-c2ccc[nH]2)cc1OC,44.2%
2,Cc1ccc(/C=C(\C#N)C(=O)Nc2ncc(Cc3cc(Cl)ccc3Cl)s2)o1,22.5%
3,N#CC1=C(N)Oc2c(sc3c(Br)cccc23)C1c1ccc(Br)cc1 (centres undefined),6.12% (active)
4,CS(=O)(=O)c1nccc(-c2c(-c3cccc(OCc4ccccc4)c3)nc3sccn23)n1,82.8%
5,CC(C)C[C@H](NC(=O)Cn1ccc2ccccc2c1=O)B(O)O,27.9%
6,CCOC(=O)c1ccc2n1CCCc1cnc(NC(C)=O)nc1-2,109%
7,Oc1ccccc1C=NCC1CCC(CN=Cc2ccccc2O)CC1 (centres undefined),123%
8,CCOc1cc(/C=C/C(=O)C(C(=O)/C=C/c2ccc(OC(=O)CNc3nnc(C)s3)c(OCC)c2)C(=O)CNc2nnc(C)s2)ccc1OC(=O)CNc1nnc(C)s1,-46.4% (active)
9,CCN(CC)c1cc2oc3cc(N)cc(=N)c-3nc2cc1C,-15.2% (active)
10,C#CC#CC#CC#CC#CC#CC#CC#CC[C@@H]1OC[C@@H](COC(=O)O[C@@H](C(=O)O[C@H]2C[C@@]3(O)[C@@H](OC(=O)c4ccccc4)[C@@H]4[C@]5(OC(C)=O)CO[C@@H]5C[C@H](O)[C@@]4(C)C(=O)[C@H](OC(C)=O)C(=C2C)C3(C)C)[C@@H](NC(=O)c2ccccc2)c2ccccc2)O1,2.63% (active)
11,O=C1CCC(C(=O)N/N=C/c2ccc([N+](=O)[O-])cc2)N1 (centres undefined),96.7%
12,CC1(C)CC[C@]2(C(=O)O)CC[C@]3(C)C(=CC[C@@H]4[C@@]5(C)Cc6c([nH]c7ccccc67)C(C)(C)[C@@H]5CC[C@]43C)[C@@H]2C1,16.2%
13,O=C(/C=C/C12c3ccccc3C(c3ccccc31)C1C(=O)NC(=O)C12)c1ccccn1 (centres undefined),-11.5% (active)
14,CCC(C)CC(C)C(=O)c1c(O)ccn(O)c1=O (centres undefined),-0.418% (active)
15,COc1cc(-c2nn(-c3cccc(NC(=O)Nc4cc(C(F)(F)F)cc(C(F)(F)F)c4)c3)cc2-c2ccncc2)ccc1Cl,-20.2% (active)
16,O=S(=O)(NCCCNc1nccc(-n2ccc3cccnc32)n1)c1ccc(Br)cc1,110%
17,C=C1C(=O)O[C@H]2[C@H]1CC/C(COC(=O)CCCCCCCCC(=O)OC/C1=C/CC[C@@]3(C)O[C@H]3[C@H]3OC(=O)C(=C)[C@@H]3CC1)=C\CC[C@@]1(C)O[C@@H]21,-32.8% (active)

row,SMILES,growth
1,O=c1[nH]cnc2c1ccn2C1OC(CO)C(O)C1O (centres undefined),34%
2,COc1ccc(C2=NN(/C=C3\SC(=O)NC3=Nc3ccc(F)cc3)C(c3ccc(F)cc3)C2)cc1 (centres undefined),98.1%
3,Oc1c(CN2CCC(N3CCCCC3)CC2)cc(Cc2cc(CN3CCC(N4CCCCC4)CC3)c(O)c3ncccc23)c2cccnc12,-6.31% (active)
4,COc1cc(/C=C/C(=O)c2c(-c3ccc(Cl)cc3)nc3sc(C)nn23)cc(OC)c1OC,50.6%
5,CC(C)(C)CC(C)(C)c1ccc(OCCOCC[N+](C)(C)Cc2ccccc2)cc1,-63.5% (active)
6,CCCCCC(C)(CC(=O)O)CC(=O)O,90.5%
7,N=C(N)c1ccc(-c2ccc(-c3cc(Cl)cc(Cl)c3)s2)cc1,-57.6% (active)
8,COc1ccc(-c2nc3sc(C)cn3c2/C=C/C(=O)c2cc(OC)c(OC)c(OC)c2)cc1,55.9%
9,COc1ccc(-c2nc(-c3ccccc3)c(-c3ccccc3)[nH]2)cc1OC1CCCCC1,97.6%
10,CCCCCCCCCCCCCCCC1=NC(C)(C)CN1C(C)C,-62.9% (active)
11,CC(=O)c1nn(-c2ccccc2)c(=Nc2ccccc2)cc1C,106%
12,NS(=O)(=O)c1ccc(Br)cc1,96.2%
13,Cc1ccc2nc(-c3ccc(-n4on4-c4ccc(/C=C/c5ccc(-n6on6-c6ccc(-c7nc8ccc(C)cc8s7)cc6)cc5S(=O)(=O)O)c(S(=O)(=O)O)c4)cc3)sc2c1,101%
14,O=S1(=O)CCC(N(/N=C/c2ccco2)c2ccccc2)C1 (centres undefined),100%
15,COc1cc(-c2nn(-c3cccc(NC(=O)Nc4cccc(C(F)(F)F)c4)c3)cc2-c2ccncc2)ccc1Cl,-18.7% (active)
16,COc1cccc2c(=O)c3c(sc12)c(NCCN(C)C)nc1ccccc13,15.1%
17,C=C(C)[C@@H]1CC[C@]2(C(=O)Nc3ccccn3)CC[C@]3(C)[C@H](CC[C@@H]4[C@@]5(C)CCCNC(C)(C)[C@@H]5CC[C@]43C)[C@@H]12,-38.1% (active)

# — PubChem BioAssay (NCI)
